Experimental data: PubChem BioAssay (EPA / NIEHS)
Records with an inconclusive call do not appear. Active and inactive are the calls of the source. The calls were made as follows, unless noted: active = hit-call score of the fitted dose curve at least 0.9, where 1 is the maximum; inactive = score below 0.9.

Columns and labels:
[1] = target: Oxysterols receptor LXR-alpha (Homo sapiens) (UniProt Q13133); experiment: ATG_LXRa_TRANS: Attagene TRANS-FACTORIAL HepG2 Assay for human Liver X Receptor alpha (LXRa) (AID 2282980; active = hit-call score of the fitted dose curve at least 0.9, where 1 is the maximum); settings: HepG2 Attagene TRANS reporter, LXRa transactivation
Outline: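 Chemical-induced reporter mRNA measured by RT-PCR with fluorescent labelling and capillary electrophoresis after 24 h dosing of transiently transfected HepG2 cells expressing exogenous NR-Gal4 chimeras; increases scored against DMSO baseline.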

[2] = target: Oxysterols receptor LXR-beta (Homo sapiens) (UniProt P55055); experiment: ATG_LXRb_TRANS: Attagene TRANS-FACTORIAL HepG2 Assay for human Liver X Receptor beta (LXRb) (AID 2282981; active = hit-call score of the fitted dose curve at least 0.9, where 1 is the maximum); settings: HepG2 Attagene TRANS GAL4-LXRb reporter, mRNA
Outline: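 Readout: fluorescent reporter mRNA fragments resolved by capillary electrophoresis after RT-PCR. System: transiently transfected human HepG2, exogenous LXRb-Gal4 chimera driving GAL4-UAS reporter, 24 h dosing. Activity fitted upward against DMSO baseline.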

[3] = ATG_M_06_TRANS: Attagene TRANS-FACTORIAL HepG2 Assay for M06 Transcription Factor (Internal Marker) (AID 2282983; active = hit-call score of the fitted dose curve at least 0.9, where 1 is the maximum); settings: HepG2 Attagene TRANS M06 internal marker reporter
Outline: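 Background-control reporter readout: after 24 h chemical exposure of transiently transfected HepG2 (GAL4-UAS reporter units), mRNA quantified by RT-PCR with fluorescent labeling and capillary electrophoresis. Gain-of-signal fitting against DMSO baseline.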

[4] = target: Transcriptional activator Myb (Homo sapiens) (UniProt P10242); experiment: ATG_Myb_CIS: Attagene CIS-FACTORIAL HepG2 Assay for human Myeloblastosis (Myb) Proto-Oncogene Transcription Factor (AID 2282986); settings: HepG2 Attagene CIS-FACTORIAL Myb reporter transcription; actives raise or lower the signal
Outline: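 After 24 h of compound dosing, total RNA from transfected HepG2 cells is reverse-transcribed and the reporter sequences amplified, labeled and separated by capillary electrophoresis. Values come from bidirectional fitting against DMSO.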

[5] = target: Nuclear respiratory factor 1 (Homo sapiens) (UniProt Q16656); experiment: ATG_NRF1_CIS: Attagene CIS-FACTORIAL HepG2 Assay for human Nuclear Respiratory Factor 1 (NRF1) Orphan Gene (AID 2282987); settings: HepG2 NRF1 cis-element reporter, Attagene multiplex; actives raise or lower the signal
Outline: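 Measured: fluorescent reporter-specific RT-PCR products from transfected HepG2 cells, separated by capillary electrophoresis. Exposure lasted 24 h. Analysis used bidirectional curve fitting with DMSO as negative control.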

[6] = ATG_NFI_CIS: Attagene CIS-FACTORIAL HepG2 Assay for human Nuclear Factor I (NFI) (AID 2282989); settings: HepG2 cis-regulatory reporter, NFI response element transcription; actives raise or lower the signal
Outline: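 Multiplexed cis-reporter system in human HepG2 cells reports native TF activity as reporter mRNA induction 24 h post-dose. Fragments labelled with 6-FAM, HpaI-digested and resolved by capillary electrophoresis; activity fitted both directions versus DMSO.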

[7] = target: Myc proto-oncogene protein (Homo sapiens) (UniProt P01106); experiment: ATG_Myc_CIS: Attagene CIS-FACTORIAL HepG2 Assay for human Myelocytomatosis (Myc) Proto-Oncogene Transcription Factor (AID 2282990); settings: HepG2, Attagene cis-reporter transcription factor activity; actives raise or lower the signal
Outline: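 Fluorescence intensity of reporter-specific cDNA fragments, separated by capillary electrophoresis, gives the signal. Transfected HepG2 cells carrying cis-promoter reporter constructs are incubated with compound for 24 h; DMSO serves as baseline.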

[8] = ATG_NF_kB_CIS: Attagene CIS-FACTORIAL HepG2 Assay for human Nuclear Factor Kappa B (NF-kB) (AID 2282991); settings: HepG2 Attagene cis-factorial NF-kB reporter mRNA; actives raise or lower the signal
Outline: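 Fluorescence of labelled RT-PCR products separated by capillary electrophoresis gives reporter mRNA levels from transfected HepG2 cells exposed 24 h; values are fitted in both directions relative to DMSO.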

[9] = ATG_NRF2_ARE_CIS: Attagene CIS-FACTORIAL HepG2 Assay for human Nuclear Factor Erythroid 2 Related Factor 2 (NFR2) response to Antioxidant Response Elements (ARE) (AID 2282992); settings: HepG2 Attagene ARE/NRF2 reporter, transcription factor activity; actives raise or lower the signal
Outline: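 Endogenous transcription factor activity in human liver HepG2 cells is tracked via a cis-element-driven reporter within a multiplexed set. mRNA induction is read by RT-PCR and capillary electrophoresis after 24 h, with DMSO as baseline.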

[10] = ATG_Oct_MLP_CIS: Attagene CIS-FACTORIAL HepG2 Assay for human Octamer-Binding Transcription Factor (Oct) (AID 2282993); settings: HepG2 Attagene cis-factorial Oct reporter, mRNA; actives raise or lower the signal
Outline: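 After 24 h compound exposure, transfected HepG2 cells were lysed for total RNA; reporter-specific cDNA was PCR-amplified, fluorescently labelled and sized by capillary electrophoresis. Bidirectional curve fitting used DMSO as baseline.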

[11] = target: Cellular tumor antigen p53 (Homo sapiens) (UniProt P04637); experiment: ATG_p53_CIS: Attagene CIS-FACTORIAL HepG2 Assay for human p53 Transcription Factor (AID 2282994); settings: HepG2 p53 cis-element reporter, Attagene mRNA; actives raise or lower the signal
Outline: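 Steps: transfect HepG2 with multiplexed cis reporter constructs; dose chemicals 24 h; extract RNA, reverse-transcribe, PCR-amplify reporter sequences; FAM-label, HpaI-digest, resolve fragments by CE. Activity fitted both directions relative to DMSO.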

[12] = BSK_3C_TissueFactor: BioMAP Diversity Plus: 3C Assay for Tissue Factor Biomarker Activity (AID 2282997); settings: BioMAP 3C HUVEC, tissue factor biomarker readout; actives raise or lower the signal
Outline: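 Tissue factor on primary human umbilical vein endothelium was read by ELISA 24 h after dosing, gain or loss relative to DMSO. Cytotoxicity ran alongside via SRB (0.1%, TCA-fixed, 560 nm).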

[13] = BSK_3C_uPAR: BioMAP Diversity Plus: 3C Assay for Urokinase-type plasminogen activator receptor (uPAR) Biomarker Activity (AID 2282998); settings: BioMAP 3C HUVEC, uPAR biomarker ELISA; actives raise or lower the signal
Outline: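 Values derive from bidirectional curve fitting relative to DMSO, which served as baseline of activity. uPAR was measured by ELISA in human umbilical vein endothelial primary cultures 24 h after compound addition.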

[14] = BSK_3C_VCAM1: BioMAP Diversity Plus: 3C Assay for Vascular cell adhesion molecule 1 (VCAM1) Biomarker Activity (AID 2282999); settings: BioMAP 3C HUVEC, VCAM1 ELISA, cytokine-stimulated; actives raise or lower the signal
Outline: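 HUVEC primary cells, 24 h compound exposure; VCAM-1 by ELISA; gain/loss of signal fitted bidirectionally vs DMSO baseline.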

[15] = BSK_4H_Eotaxin3: BioMAP Diversity Plus: 4H Assay for Eotaxin 3 Biomarker Activity (AID 2283000); settings: primary human endothelial cells (HUVEC); actives raise or lower the signal;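 also: CCL26 protein level quantified by ELISA in parallel with SRB cytotoxicity check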
Outline: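 Human umbilical vein endothelial cells (BSK_4H system) dosed with test chemical; Eotaxin-3 (CCL26) measured by ELISA 24 h after dosing. Bidirectional curve fitting relative to DMSO negative control as baseline.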

[16] = ATG_M_32_TRANS: Attagene TRANS-FACTORIAL HepG2 Assay for M32 Transcription Factor (Internal Marker) (AID 2282984; active = hit-call score of the fitted dose curve at least 0.9, where 1 is the maximum;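 also: transcript level of a background control reporter unit measured by RT-PCR and capillary electrophoresis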); settings: HepG2 Attagene TRANS M32 internal marker reporter
Outline: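 Read-out: fluorescent reporter cDNA fragments resolved by capillary electrophoresis after RT-PCR of total RNA. Transfected HepG2 cells were exposed to chemical for 24 h. Activity scored in the positive direction relative to DMSO.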

[17] = target: Nuclear receptor subfamily 4 group A member 2 (Homo sapiens) (UniProt P43354); experiment: ATG_NURR1_TRANS: Attagene TRANS-FACTORIAL HepG2 Assay for human Nuclear Receptor Related Protein 1 (NURR1) (AID 2282985; active = hit-call score of the fitted dose curve at least 0.9, where 1 is the maximum); settings: HepG2 Attagene TRANS reporter, mRNA readout
Outline: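 Read-out: reporter mRNA induction by RT-PCR plus capillary electrophoresis with fluorescence detection, after 24 h dosing of transfected HepG2 cells. Exogenous NR-Gal4 chimera activity drives GAL4-UAS reporter; activity fitted upward versus DMSO.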

[18] = target: Hepatocyte nuclear factor 4-alpha (Homo sapiens) (UniProt P41235); experiment: ATG_HNF4a_TRANS: Attagene TRANS-FACTORIAL HepG2 Assay for human Hepatocyte Nuclear Factor 4 alpha (HNF4a) (AID 2282982; active = hit-call score of the fitted dose curve at least 0.9, where 1 is the maximum); settings: HepG2 HNF4a transactivation reporter, mRNA readout
Outline: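 Transient MRTU transfection of HepG2, 24 h dosing. Readout: reporter mRNA via RT-PCR + capillary electrophoresis, fluorescence; activity fit upward relative to DMSO control.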

Myc proto-oncogene protein (Homo sapiens), sequence (P01106 whole entry, looked up, the tested form may be a part): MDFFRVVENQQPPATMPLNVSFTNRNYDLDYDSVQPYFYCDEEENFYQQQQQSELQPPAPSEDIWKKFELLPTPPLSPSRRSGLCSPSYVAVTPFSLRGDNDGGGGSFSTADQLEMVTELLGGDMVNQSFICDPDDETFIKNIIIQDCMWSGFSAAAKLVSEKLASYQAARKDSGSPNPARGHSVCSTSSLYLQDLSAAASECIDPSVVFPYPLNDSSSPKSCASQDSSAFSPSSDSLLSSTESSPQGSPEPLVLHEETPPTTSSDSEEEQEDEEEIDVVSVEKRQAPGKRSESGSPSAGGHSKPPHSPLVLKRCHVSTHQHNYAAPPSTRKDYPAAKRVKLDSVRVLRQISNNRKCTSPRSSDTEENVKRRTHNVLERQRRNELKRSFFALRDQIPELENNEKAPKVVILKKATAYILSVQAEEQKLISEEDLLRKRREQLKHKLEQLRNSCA
Oxysterols receptor LXR-beta (Homo sapiens), sequence (P55055 whole entry, looked up, the tested form may be a part): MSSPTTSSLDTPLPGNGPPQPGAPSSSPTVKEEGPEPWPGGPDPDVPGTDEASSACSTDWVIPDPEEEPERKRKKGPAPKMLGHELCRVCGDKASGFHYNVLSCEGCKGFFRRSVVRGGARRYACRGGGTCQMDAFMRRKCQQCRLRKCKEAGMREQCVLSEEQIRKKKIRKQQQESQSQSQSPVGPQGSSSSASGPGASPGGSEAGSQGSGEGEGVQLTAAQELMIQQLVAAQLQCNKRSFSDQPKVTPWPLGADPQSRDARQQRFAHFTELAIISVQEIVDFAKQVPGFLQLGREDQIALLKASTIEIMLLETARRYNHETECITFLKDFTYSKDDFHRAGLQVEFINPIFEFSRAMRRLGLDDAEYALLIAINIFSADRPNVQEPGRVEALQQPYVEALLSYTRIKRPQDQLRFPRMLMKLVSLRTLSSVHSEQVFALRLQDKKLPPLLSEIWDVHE
Oxysterols receptor LXR-alpha (Homo sapiens), sequence (Q13133 whole entry, looked up, the tested form may be a part): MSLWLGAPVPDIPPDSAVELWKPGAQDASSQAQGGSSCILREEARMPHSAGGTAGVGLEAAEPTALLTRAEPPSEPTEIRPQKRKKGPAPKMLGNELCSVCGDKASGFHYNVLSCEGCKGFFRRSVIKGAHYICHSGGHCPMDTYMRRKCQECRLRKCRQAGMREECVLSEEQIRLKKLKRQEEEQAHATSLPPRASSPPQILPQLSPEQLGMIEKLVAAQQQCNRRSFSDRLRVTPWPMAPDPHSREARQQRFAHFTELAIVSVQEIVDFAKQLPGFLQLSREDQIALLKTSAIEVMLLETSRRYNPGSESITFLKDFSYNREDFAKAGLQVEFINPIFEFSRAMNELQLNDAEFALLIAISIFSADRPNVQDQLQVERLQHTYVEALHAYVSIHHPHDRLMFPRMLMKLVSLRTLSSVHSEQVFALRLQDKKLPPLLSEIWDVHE
Transcriptional activator Myb (Homo sapiens), sequence (P10242 whole entry, looked up): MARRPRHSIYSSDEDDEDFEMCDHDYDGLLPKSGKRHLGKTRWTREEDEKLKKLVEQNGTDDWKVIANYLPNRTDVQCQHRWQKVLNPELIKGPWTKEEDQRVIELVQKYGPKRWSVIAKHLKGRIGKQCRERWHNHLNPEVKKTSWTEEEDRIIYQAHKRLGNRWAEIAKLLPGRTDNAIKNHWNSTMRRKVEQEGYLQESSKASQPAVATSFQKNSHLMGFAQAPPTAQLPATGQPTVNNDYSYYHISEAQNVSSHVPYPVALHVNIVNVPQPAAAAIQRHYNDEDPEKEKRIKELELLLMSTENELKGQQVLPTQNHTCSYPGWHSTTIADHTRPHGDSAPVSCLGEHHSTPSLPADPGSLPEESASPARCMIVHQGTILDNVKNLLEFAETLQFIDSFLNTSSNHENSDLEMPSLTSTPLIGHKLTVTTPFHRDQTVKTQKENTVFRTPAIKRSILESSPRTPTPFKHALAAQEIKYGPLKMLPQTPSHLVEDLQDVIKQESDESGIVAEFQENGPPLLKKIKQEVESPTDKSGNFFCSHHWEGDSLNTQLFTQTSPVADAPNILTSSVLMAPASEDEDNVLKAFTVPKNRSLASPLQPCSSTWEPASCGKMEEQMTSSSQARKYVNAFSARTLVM
Hepatocyte nuclear factor 4-alpha (Homo sapiens), sequence (P41235 whole entry, looked up): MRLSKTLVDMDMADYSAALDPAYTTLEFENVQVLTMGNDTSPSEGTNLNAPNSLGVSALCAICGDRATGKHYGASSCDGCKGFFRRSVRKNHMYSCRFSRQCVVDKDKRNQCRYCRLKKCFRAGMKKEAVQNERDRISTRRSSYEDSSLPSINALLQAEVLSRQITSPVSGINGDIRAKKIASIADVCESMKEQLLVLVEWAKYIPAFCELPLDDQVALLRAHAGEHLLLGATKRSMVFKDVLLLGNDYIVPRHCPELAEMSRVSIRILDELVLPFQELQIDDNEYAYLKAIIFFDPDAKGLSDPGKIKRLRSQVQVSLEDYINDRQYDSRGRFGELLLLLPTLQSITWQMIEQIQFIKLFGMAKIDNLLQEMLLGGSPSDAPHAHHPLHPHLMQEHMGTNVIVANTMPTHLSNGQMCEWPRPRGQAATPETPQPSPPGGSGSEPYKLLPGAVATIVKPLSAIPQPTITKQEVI
Nuclear receptor subfamily 4 group A member 2 (Homo sapiens), sequence (P43354 whole entry, looked up, the tested form may be a part): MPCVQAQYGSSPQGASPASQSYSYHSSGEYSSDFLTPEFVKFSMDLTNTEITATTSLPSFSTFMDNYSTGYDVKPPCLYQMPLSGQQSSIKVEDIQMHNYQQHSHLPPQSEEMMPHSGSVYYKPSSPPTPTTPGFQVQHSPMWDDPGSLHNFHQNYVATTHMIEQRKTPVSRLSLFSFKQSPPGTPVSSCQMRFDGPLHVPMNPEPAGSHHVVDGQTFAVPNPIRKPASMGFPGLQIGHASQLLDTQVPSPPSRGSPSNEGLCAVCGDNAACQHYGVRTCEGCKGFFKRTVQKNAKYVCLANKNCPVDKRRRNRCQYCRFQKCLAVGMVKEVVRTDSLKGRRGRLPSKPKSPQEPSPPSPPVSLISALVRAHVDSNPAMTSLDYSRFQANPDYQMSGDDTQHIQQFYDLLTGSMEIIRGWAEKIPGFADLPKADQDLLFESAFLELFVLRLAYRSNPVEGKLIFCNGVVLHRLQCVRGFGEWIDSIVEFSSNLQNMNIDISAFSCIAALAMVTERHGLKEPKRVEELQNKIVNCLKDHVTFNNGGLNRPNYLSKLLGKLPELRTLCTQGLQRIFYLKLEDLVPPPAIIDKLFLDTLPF
Nuclear respiratory factor 1 (Homo sapiens), sequence (Q16656 whole entry, looked up): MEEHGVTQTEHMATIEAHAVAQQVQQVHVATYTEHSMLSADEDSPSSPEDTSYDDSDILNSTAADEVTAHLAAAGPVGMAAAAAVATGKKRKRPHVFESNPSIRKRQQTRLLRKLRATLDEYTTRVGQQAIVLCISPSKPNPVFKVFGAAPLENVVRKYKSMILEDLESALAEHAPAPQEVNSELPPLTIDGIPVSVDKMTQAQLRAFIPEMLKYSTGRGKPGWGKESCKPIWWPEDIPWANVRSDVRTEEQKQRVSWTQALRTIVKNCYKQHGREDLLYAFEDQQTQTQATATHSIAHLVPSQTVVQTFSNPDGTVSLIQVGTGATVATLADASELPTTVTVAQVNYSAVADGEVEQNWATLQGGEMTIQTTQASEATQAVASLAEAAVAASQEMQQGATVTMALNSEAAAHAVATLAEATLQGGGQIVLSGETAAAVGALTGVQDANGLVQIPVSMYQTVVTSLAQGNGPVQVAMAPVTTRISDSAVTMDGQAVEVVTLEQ
Cellular tumor antigen p53 (Homo sapiens), sequence (P04637 whole entry, looked up, the tested form may be a part): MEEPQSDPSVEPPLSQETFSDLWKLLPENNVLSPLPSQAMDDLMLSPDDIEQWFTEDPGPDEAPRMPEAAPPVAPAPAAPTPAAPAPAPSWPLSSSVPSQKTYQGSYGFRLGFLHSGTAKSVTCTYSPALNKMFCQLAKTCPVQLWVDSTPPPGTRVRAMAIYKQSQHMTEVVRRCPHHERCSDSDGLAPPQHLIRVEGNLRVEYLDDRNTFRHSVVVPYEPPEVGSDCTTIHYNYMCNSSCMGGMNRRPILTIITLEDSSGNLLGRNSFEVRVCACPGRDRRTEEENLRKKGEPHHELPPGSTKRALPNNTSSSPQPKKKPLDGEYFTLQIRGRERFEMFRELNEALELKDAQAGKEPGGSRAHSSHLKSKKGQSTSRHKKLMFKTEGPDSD

| Compound | outcome [1] | outcome [2] | outcome [3] | outcome [4] | outcome [5] | outcome [6] | outcome [7] | outcome [8] | AC50 [9] | outcome [10] | outcome [11] | outcome [12] | outcome [13] | outcome [14] | outcome [15] | outcome [16] | outcome [17] | outcome [9] | outcome [18] | AC50 [13] |
| --- | --- | --- | --- | --- | --- | --- | --- | --- | --- | --- | --- | --- | --- | --- | --- | --- | --- | --- | --- | --- |
| C[C@H]1C[C@@H]2[C@H]([C@@H](O)C[C@@]3(C)[C@H]2CC[C@]3(O)C(=O)CO)[C@@]2(C)C=CC(=O)C=C12 | inactive | inactive | inactive | inactive | inactive | inactive | inactive | inactive | 26.7 µM (active) | inactive | inactive | inactive | inactive | inactive | inactive | – | – | – | – | – |
| O=C[C@@H](O)[C@H](O)[C@H](O)CO | inactive | – | inactive | inactive | inactive | inactive | inactive | – | – | inactive | inactive | – | – | – | – | inactive | inactive | inactive | – | – |
| Nc1nc2ccc([N+](=O)[O-])cc2s1 | inactive | – | inactive | – | inactive | inactive | inactive | inactive | 56.5 µM (active) | inactive | – | – | – | – | – | inactive | inactive | – | inactive | – |
| COc1nc(C)nc(N)n1 | inactive | – | inactive | inactive | inactive | inactive | inactive | inactive | – | inactive | – | – | – | – | – | inactive | – | inactive | inactive | – |
| CCCCOCCOCCOCCOCCO | inactive | – | inactive | inactive | inactive | inactive | inactive | – | – | inactive | – | – | – | – | – | inactive | – | inactive | inactive | – |
| OCCOCCOCCOCCO | inactive | – | inactive | – | inactive | inactive | inactive | inactive | – | inactive | inactive | – | – | – | – | inactive | inactive | inactive | inactive | – |
| COc1ccc(O)cc1 | inactive | inactive | – | inactive | inactive | inactive | inactive | inactive | – | inactive | inactive | – | – | – | – | inactive | inactive | inactive | – | – |
| C=C(C)[C@@H]1CCC2=CC(=O)C[C@@H](C)[C@]2(C)C1 | inactive | inactive | inactive | inactive | inactive | inactive | inactive | inactive | 80.7 µM (active) | inactive | inactive | – | – | – | – | – | – | – | – | – |
| CC(=O)/C=C/C1=C(C)CCCC1(C)C | inactive | – | inactive | inactive | inactive | inactive | inactive | – | 27.7 µM (active) | inactive | – | inactive | inactive | inactive | inactive | – | inactive | – | – | – |
| CCn1c2ccccc2c2cc(N)ccc21 | inactive | – | inactive | inactive | inactive | inactive | inactive | inactive | 26.4 µM (active) | inactive | inactive | inactive | – | inactive | inactive | inactive | inactive | – | – | 1.82 µM (active) |
| OCCCCCO | inactive | inactive | inactive | inactive | inactive | inactive | inactive | – | – | inactive | inactive | – | – | – | – | – | – | inactive | – | – |
